Inconclusive results are not listed. A number with no mark means an inactive call. Calls of active or inactive are those of the source. Calls come from the whole dose curve; as a rule, active = well fitted inhibition curve with a large enough effect; inconclusive = small, poorly fitted or top-dose-only effect; inactive = no such curve, though single readings can be large or run the other way.
biological target: Luciferin 4-monooxygenase (Photinus pyralis) (UniProt P08659); assay: FLuc inhibitory activity for the follow-up compounds in a biochemical assay with Km concentrations of substrate; details: purified FLuc, Km substrates, luminescence; series mostly up to 57.5 µM; activity change, negative = inhibition: at the top concentration
Sequence (P08659 whole entry, looked up): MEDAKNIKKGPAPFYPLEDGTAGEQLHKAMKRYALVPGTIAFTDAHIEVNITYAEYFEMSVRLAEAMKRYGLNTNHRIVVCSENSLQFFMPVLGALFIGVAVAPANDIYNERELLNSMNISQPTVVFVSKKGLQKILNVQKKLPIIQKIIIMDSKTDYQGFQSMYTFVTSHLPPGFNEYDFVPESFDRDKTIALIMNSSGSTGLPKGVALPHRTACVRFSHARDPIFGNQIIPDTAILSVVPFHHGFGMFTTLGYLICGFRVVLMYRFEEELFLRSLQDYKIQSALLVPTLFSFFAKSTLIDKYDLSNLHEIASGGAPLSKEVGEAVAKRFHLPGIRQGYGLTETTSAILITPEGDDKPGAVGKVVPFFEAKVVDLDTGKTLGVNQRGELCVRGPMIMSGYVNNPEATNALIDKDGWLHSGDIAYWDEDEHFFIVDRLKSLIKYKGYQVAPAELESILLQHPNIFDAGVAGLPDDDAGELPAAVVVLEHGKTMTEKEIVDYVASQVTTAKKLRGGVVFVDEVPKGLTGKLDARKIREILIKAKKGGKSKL
Text: NCGC Assay Overview: Firefly (Photinus pyralis) luciferase is one of the most commonly used transcriptional reporters. It is considered one of the more dynamically responsive reporters - that is, responsive to changes in reporter transcription - as it requires no post-translational modifications and is enzymatically active directly after protein synthesis (Wood, 1998). With no endogenous expression in mammalian cells and without the requirement of external excitation, it offers very little background signal, thus generally providing excellent signal to background for most assays. Previous profiling work to determine the prevalence of compounds that affect FLuc enzymatic activity (PubChem AID 411) identified that ~3% of the MLSMR library (then at ~72K) inhibited FLuc. […] Of the compounds identified in this profile that inhibited FLuc, 151 compounds were selected for further analysis, in an effort to better understand their mode of inhibiting FLuc. The assay described here confirms the FLuc inhibitory activity of the 151 compounds.
NCGC Assay Protocol Summary: Reagents: 50mM Tris acetate, pH 7.5; 10mM Mg acetate; 10uM D-luciferin (Sigma #L9504); 10uM ATP; 0.01% Tween-20; 0.05% BSA; 10nM P. pyralis luciferase (Sigma #L9506) Control compounds used were two known firefly luciferase inhibitors (3-(5-(3-chlorophenyl)-1,2,4-oxadiazol-3-yl)benzoic acid and 5-(2-fluorophenyl)-3-phenyl-1,2,4-oxadiazole), and DMSO. Three microliters containing firefly luciferase substrates in buffer (final concentrations: 50mM Tris acetate, pH 7.5, 10mM Mg acetate, 0.01% Tween-20, 0.05% BSA, 10uM D-luciferin, and 10uM ATP) are dispensed into each well of a Greiner white, solid-bottom 1536-well format plate using a flying reagent dispenser (FRD). These assay plates were then treated with 23nL of compound or DMSO using a Kalypsys pin tool, which allows for delivery of a 12-point intraplate titration of each compound to the assay plate (quantitative HTS), with a final compound concentrations ranging from approximately ~60uM to 0.3nM. One microliter of firefly luciferase in 500mM Tris-acetate buffer was then delivered by FRD to each well for a final enzyme concentration of 10nM. Luciferase activity was then measured using a ViewLux CCD imager (PerkinElmer), with an average exposure time of 2-30 seconds (2X binning, medium/high gain).

Row | Structure (SMILES) | Potency | activity change, negative = inhibition
1 | CCOc1ccc(C(=O)Nc2ccccc2C(=O)O)cc1 | 1460 nM (active) | 
2 | COc1c(C)cccc1C(=O)Nc1ccc(-c2nc3ccccc3s2)c(Cl)c1 |  | -5.09%
3 | O=C(Nc1ccccc1C(=O)O)c1cccc(NC(=O)c2ccccc2Cl)c1 | 23100 nM (active) | 
4 | O=C(Nc1ccccc1C(=O)O)c1cccc(NC(=O)c2ccccc2Br)c1 | 32600 nM (active) | 
5 | COc1ccc(NS(=O)(=O)c2cccc(C(=O)Nc3ccccc3C(=O)O)c2)cc1 |  | -6.02%
6 | Nc1ccc(-c2nc3cc(N)ccc3s2)cc1 | 819 nM (active) | 
7 | O=C(O)c1cccc(NC(=O)c2cccc(NC(=O)C3CCCO3)c2)c1 (stereo not given) | 919 nM (active) | 
8 | COc1ccc(C(=O)Nc2ccccc2-c2nc3ccccc3s2)c(OC)c1 |  | -3.66%
9 | O=C(Nc1ccccc1C(=O)O)c1ccc(NC(=O)C2CCCCC2)cc1 | 11600 nM (active) | 
10 | O=C(Nc1ccccc1-c1nc2ccccc2s1)c1cccnc1 |  | 9.41%
11 | COc1cc(OC)cc(-c2nc3ccccc3s2)c1 | 6510 nM (active) | 
12 | Nc1ccccc1-c1nc2ccccc2s1 | 8190 nM (active) | 
13 | Nc1ccc2nc(-c3ccc(O)cc3)sc2c1 | 410 nM (active) | 
14 | COc1ccc(C(=O)Nc2nc3ccc(OC)cc3s2)cc1 | 1830 nM (active) | 
15 | Cc1c(NC(=O)c2cc(-n3cnnc3)ccc2Cl)cccc1-c1nc2ccccc2s1 | 580 nM (active) | 
16 | COc1ccc2nc(NC(=O)c3ccc(S(=O)(=O)N4CCCC(C)C4)cc3)sc2c1 (stereo not given) |  | -0.483%
17 | O=C(Nc1ccc(-c2nc3ccccc3s2)cc1)C1=COCCO1 | 91.9 nM (active) | 
18 | CCCC(=O)Nc1nc2ccc(OCC)cc2s1 | 13000 nM (active) | 
19 | COc1ccc(C(=O)Nc2ccccc2C(=O)Nc2ccc(C(=O)O)cc2)cc1 | 1630 nM (active) | 
20 | COc1ccc(C(=O)Nc2ccccc2C(=O)Nc2ccccc2C(=O)O)cc1 | 580 nM (active) | 

Row | Structure (SMILES) | Potency | activity change, negative = inhibition
21 | COc1ccc(Br)cc1C(=O)Nc1ccc(C(=O)O)cc1 |  | 0.649%
22 | CC(C)Oc1ccc(C(=O)Nc2ccc(-c3nc4ccccc4s3)cc2)cc1 |  | -2.68%
23 | COc1cccc(OC)c1C(=O)Nc1cccc(C(=O)Nc2cccc(C(=O)O)c2)c1 | 5800 nM (active) | 
24 | Cc1ccc(C(=O)O/N=C(\N)c2ccccn2)cc1 | 29.1 nM (active) | 
25 | COc1ccc2nc(NC(=O)c3cccs3)sc2c1 | 20600 nM (active) | 
26 | COc1ccccc1C(=O)Nc1ccc(C(=O)O)cc1 |  | -16.1%
27 | COc1ccc(-c2nc3ccccc3s2)cc1NC(=O)c1ccc(F)cc1 |  | -7.28%
28 | CCn1c(C)nc2cc(-c3nc4n(n3)Cc3ccccc3-4)ccc21 | 23.1 nM (active) | 
29 | COc1cc(OC)cc(C(=O)Nc2ccc(-c3nc4ccccc4s3)c(C)c2)c1 |  | -20.8%
30 | O=C(O)c1cccc(NC(=O)c2ccc(Cl)c(S(=O)(=O)N3CCCCCC3)c2)c1 | 58 nM (active) | 
31 | CCOc1ccc2nc(NC(=O)Cc3cccs3)sc2c1 | 10300 nM (active) | 
32 | CC(=O)Nc1cccc(C(=O)Nc2ccccc2C(=O)O)c1 | 32600 nM (active) | 
33 | O=C(Nc1ccccc1C(=O)O)c1cc(S(=O)(=O)Nc2ccccc2)ccc1Cl |  | -3.72%
34 | CCOc1ccc(C(=O)Nc2cccc(C(=O)O)c2)cc1Cl | 58 nM (active) | 
35 | COc1ccc2nc(NC(=O)C3CCN(S(=O)(=O)c4cccnc4)CC3)sc2c1 |  | -9.68%
36 | Nc1ccc2nc(-c3ccccc3)sc2c1 | 163 nM (active) | 
37 | O=C(O)c1cccc(NC(=O)c2cccc(S(=O)(=O)N3CCCCC3)c2)c1 | 1630 nM (active) | 
38 | CC(=O)Oc1ccc(C(=O)Nc2ccccc2C(=O)Nc2ccc(C(=O)O)cc2)cc1 | 5800 nM (active) | 
39 | Cc1ccc(C(=O)Nc2cccc(C(=O)O)c2)cc1S(=O)(=O)N1CCOCC1 | 291 nM (active) | 
40 | O=C(Nc1ccccc1C(=O)O)c1ccc(NC(=O)C2CCCO2)cc1 (stereo not given) | 16300 nM (active) | 
